Hits are enriched below; roughly 2.9% of the tested compounds scored in any of these assays.
PAFAH1B2 FP inh: inhibitors of human PAFAH1B2; 340,000 tested, 1.2% active; inhibition, % at 3.39 µM; AID 492953; recombinant PAFAH1B2, FP-rhodamine activity probe, fluorescence polarization;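 active = inhibition above the mean of all tested compounds plus 3 SD, cut at about 24% in these data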;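 note: 0% = enzyme with DMSO and 100% = wells lacking PAFAH1B2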
Target sequence (P68402 whole entry, looked up): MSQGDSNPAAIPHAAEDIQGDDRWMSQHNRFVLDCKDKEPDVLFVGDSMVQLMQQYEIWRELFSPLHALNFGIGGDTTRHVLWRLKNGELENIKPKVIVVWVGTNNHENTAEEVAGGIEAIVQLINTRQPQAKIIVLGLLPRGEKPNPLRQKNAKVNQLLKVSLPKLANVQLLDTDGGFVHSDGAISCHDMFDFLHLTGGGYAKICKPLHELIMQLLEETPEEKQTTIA
PME-1 inh: PME-1 (human) inhibition; 320,000 tested, 0.53% active; Q9Y570; recombinant PME-1, FP-Rh probe fluorescence polarization; AID 2130; inhibition, % at 5.9 µM;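 active = inhibition above the campaign mean of all compounds plus 3 SD, cut at about 26% in these data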;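 note: competitive labeling of PME-1 active site by serine hydrolase directed probe; 0% = PME-1 with DMSO and 100% = wells lacking PME-1 enzyme; inhibitors block probe labeling so polarization falls and inhibition rises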
PAFAH1B3 FP inh: PAFAH1B3 (human) inhibition | recombinant PAFAH1B3, FP-rhodamine probe, fluorescence polarization | inhibition, % at 3.39 µM | 340,000 tested, 0.28% active | AID 492972;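 active = inhibition above the screen-wide average of all tested compounds plus 3 SD, cut at about 25% in these data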;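 note: 0% = enzyme with DMSO only and 100% = wells lacking PAFAH1B3 protein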
PAFAH2 inh: PAFAH2 (human) inhibition. Q99487. recombinant PAFAH2, FP-rhodamine activity probe, fluorescence polarization. inhibition, % at 3.39 µM. 340,000 tested, 0.99% active;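 active = inhibition above the mean over all tested compounds plus 3 SD, cut at about 30% in these data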;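 note: inhibitors block probe labeling of enzyme so polarization drops; 0% = enzyme with DMSO and 100% = wells lacking PAFAH2 protein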
pPAFAH inh: pPAFAH (human) enzyme inhibition. Q13093. recombinant pPAFAH, FP-rhodamine probe fluorescence polarization. inhibition, % at 3.39 µM. 330,000 tested, 1.5% active. AID 463082;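 active = inhibition above the mean inhibition across the screen plus 3 SD, cut at about 25% in these data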;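 note: inhibitors block binding of the rhodamine activity-based probe so polarization drops; 0% = enzyme with DMSO and 100% = wells lacking pPAFAH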
Target sequence (Q13093 whole entry, looked up): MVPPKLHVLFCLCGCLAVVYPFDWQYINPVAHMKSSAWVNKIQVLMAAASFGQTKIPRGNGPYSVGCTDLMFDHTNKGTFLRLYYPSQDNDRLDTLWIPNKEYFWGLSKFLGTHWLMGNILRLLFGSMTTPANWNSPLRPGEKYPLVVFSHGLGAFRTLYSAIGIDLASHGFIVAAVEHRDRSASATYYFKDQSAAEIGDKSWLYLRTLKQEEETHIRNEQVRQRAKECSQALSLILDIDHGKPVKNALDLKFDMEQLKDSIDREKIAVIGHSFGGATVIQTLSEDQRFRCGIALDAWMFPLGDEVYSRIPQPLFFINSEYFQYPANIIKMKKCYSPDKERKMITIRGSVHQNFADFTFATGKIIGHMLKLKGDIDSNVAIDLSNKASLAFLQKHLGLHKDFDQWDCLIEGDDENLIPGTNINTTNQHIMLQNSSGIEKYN
Fam108B inh: Fam108B inhibition, counter-screen for RBBP9 inhibitors | recombinant Fam108B, FP-Rh probe fluorescence polarization | 300,000 tested, 0.33% active | inhibition, % at 9.51 µM;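 active = inhibition above the screen mean inhibition plus 3 SD, computed separately per campaign, cut at about 18% in these data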;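 note: inhibitors lower polarization as less probe binds the enzyme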
pPAFAH confirm: confirmation of human plasma PAF acetylhydrolase (pPAFAH) inhibitors; shares compounds with pPAFAH inh; inhibition, % at 3.39 µM; 2,300 tested, 72% active; recombinant pPAFAH, FP-Rh probe fluorescence polarization;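 active = mean inhibition of the triplicate above the hit cutoff set for the earlier primary screen, cut at about 25% in these data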;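 note: 0% = enzyme with DMSO and 100% = wells lacking pPAFAH enzyme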
* = called active by the depositor; . = no result shown.

SMILES | PAFAH1B2 FP inh | PME-1 inh | PAFAH1B3 FP inh | PAFAH2 inh | pPAFAH inh | Fam108B inh | pPAFAH confirm
Cc1cc(C(=O)OCC(=O)N2CC(=O)Nc3ccccc32)c(C)n1-c1ccc(F)cc1 | -2 | -5 | 0 | 2 | 37* | -5 | 30*
O=C(NNC(=O)c1cc2ccccc2cc1O)Nc1ccccc1F | 3 | 15 | 14 | 2 | 65* | 4 | 37*
Cc1nnc(NC(=O)c2sc3nc(-c4cccs4)cc(C(F)(F)F)c3c2N)s1 | 2 | 17 | 11 | 15 | 70* | 5 | 73*
O=C1CN(C(=O)COC(=O)c2cccnc2Cl)c2ccccc2N1 | 3 | -7 | 10 | 9 | -12 | -6 | .
COc1cc(-c2nc(-c3cccnc3)no2)cc(OC)c1OC | 7 | -2 | 7 | 3 | 40* | 0 | 2
COc1ccc(C)cc1NC(=O)COC(=O)c1ccccc1SCC(=O)N1CCCC1 | 1 | 1 | -4 | 11 | 2 | -1 | .
Cc1oc(C)c2c(=O)ccc3c(c12)OC(N)=C(C#N)C3c1ccccc1 (stereo not given) | 2 | 3 | 8 | 9 | 13 | 0 | .
COc1ccc(/C=N/NC(=O)c2ccc(F)cc2)cc1CN1CCc2cc(OC)c(OC)cc2C1C (stereo not given) | 2 | 0 | -1 | -8 | 4 | -10 | .
Cc1ccc(C(C)C)c(OCC(=O)NNC(=O)CC2OC(=O)c3ccccc32)c1 (stereo not given) | 12 | -2 | 2 | 5 | 16 | 6 | .
COc1ccc(NC(=O)C2(c3ccc(NC(=O)c4ccc(C)cc4)cc3)CCCC2)cc1 | -2 | -5 | 3 | -6 | 0 | -13 | .
O=[N+]([O-])c1cccc(NC(=S)Nc2nc(-c3ccccc3Cl)cs2)c1 | 8 | -2 | 8 | -37 | 39* | 11 | 23
CCc1ccc2c(c1)C1(NN=C(c3ccc(C)cc3)S1)C(=O)N2 (stereo not given) | 3 | 20 | 0 | -3 | 2 | 13 | .
Cc1cc(/C=C2\SC(=S)NC2=O)c(C)n1C | 7 | -7 | 17 | 23 | 39* | -2 | 7
Oc1ccc(-c2csc(-c3ccccc3)n2)cc1O | 0 | -17 | 1 | 0 | 45* | 4 | 59*
CCOC(=O)CCCCC(=O)c1[nH]c(=O)[nH]c1CSc1nc(C)cc(=O)[nH]1 | 5 | 2 | 0 | -1 | 2 | 3 | .
COC(=O)COc1cccc(NS(=O)(=O)c2ccc(NC(C)=O)cc2)c1 | 3 | 5 | 10 | -2 | 2 | -2 | .
COc1ccccc1NC(=O)COC(=O)c1ccc([N+](=O)[O-])s1 | 12 | -1 | 26* | 38* | 37* | 5 | 6
Cc1cccc(S(=O)(=O)Nc2ccc(-c3cn4ccccc4n3)cc2)c1 | 2 | -2 | 2 | 12 | 35* | -5 | 22
CCN(CC)CCNC(=O)C(Cl)=C1C(Cl)=C(Cl)C(Cl)=C1Cl | -2 | . | 4 | 3 | . | . | .
CSc1nnc(Cc2ccc3c(c2)OCO3)o1 | 1 | 1 | -1 | -7 | 0 | -3 | .
CC1(C)Cc2c(sc3nc(SCC(=O)O)[nH]c(=O)c23)CO1 | 1 | 1 | 13 | 13 | 0 | -1 | .
CCC(=O)c1ccc(OCC(=O)OCC(=O)NCc2cccs2)cc1 | 0 | 0 | 11 | -4 | 6 | 1 | .
CCOC(=O)c1cnn(-c2ccccc2)c1-n1cccc1C(=O)C(=O)N(C)C | 4 | -4 | 8 | 8 | -2 | 2 | .
COc1cccc(Nc2nc(-c3ccc(O)cc3)cs2)c1 | 2 | 10 | 20 | 4 | 13 | 9 | .
COCc1nnc(NC(=O)CCCOc2ccccc2OC)s1 | 8 | -3 | -13 | 0 | 3 | -2 | .
SMILES | PAFAH1B2 FP inh | PME-1 inh | PAFAH1B3 FP inh | PAFAH2 inh | pPAFAH inh | Fam108B inh | pPAFAH confirm
N#Cc1c(-c2ccccc2)cc(-c2ccccc2)[nH]c1=O | 4 | 4 | 2 | -7 | 3 | -8 | .
O=C(Nc1ccccc1C(=O)O)c1cc(S(=O)(=O)N2CCCCCC2)ccc1Cl | 10 | 6 | -7 | -1 | 0 | 0 | .
Cc1ccc(-c2ccccc2NC(=O)CS(=O)CC(=O)Nc2ccc(C)c(Cl)c2)o1 (stereo not given) | 22 | 45* | 4 | 3 | 85* | 0 | 8
Cc1nn(-c2ccccc2)c(/N=C/c2ccccc2O)c1-c1ccccc1 | 3 | 2 | 8 | 2 | 35* | -1 | 10
CCNC(=S)NNc1nnc(-c2ccccc2)c(-c2ccccc2)n1 | 10 | 2 | 4 | 3 | 5 | -3 | .
Cc1cccc(NC(=O)CN2CCN(C(=O)CNC(=O)Cc3cccc4ccccc34)CC2)c1C | 3 | 3 | 6 | 3 | 48* | . | 4
O=C(COC(=O)CNC(=O)c1ccccc1)Nc1ccc(F)c([N+](=O)[O-])c1 | -1 | 0 | 6 | 1 | 37* | -1 | 5
Cc1ccc(CNC2=NCCCCC2)n1C | 1 | -1 | 4 | 4 | 53* | 1 | 3
CN(CC(=O)Nc1ccc(F)c(F)c1F)C(=O)CC1CCCCC1 | 0 | -1 | 4 | 8 | -3 | . | .
CC(=O)Oc1cc2cccc(OC(C)=O)c(=O)c2c(OC(C)=O)c1OC(C)=O | 45* | 6 | 46* | 88* | 91* | 5 | 34*
CCOC(=O)N1CCN(c2cc(NCCC(=O)O)c3c4c(onc24)-c2ccccc2C3=O)CC1 | -3 | 16 | 8 | -8 | 55* | 6 | 37*
O=C1c2ccc(-c3ccc(F)cc3OCc3ccccc3)cc2S(=O)(=O)c2cccc(C(=O)N3CCCC3)c21 | 12 | 3 | 5 | 8 | 46* | . | 45*
CCOc1ccccc1NC(=O)c1cccc(S(=O)(=O)N(Cc2ccccc2)c2ccccc2OC)c1 | -5 | -7 | -4 | -9 | 2 | -8 | .
Cc1cc(=O)[nH]c(N/N=C/C2=C(N3CCOCC3)C(=C\c3ccc(Cl)cc3)/CC2)n1 | -1 | 10 | 7 | 8 | 54* | 3 | 47*
O=C(COC(=O)c1ccc([N+](=O)[O-])o1)Nc1cccc(S(=O)(=O)N2CCCCC2)c1 | 1 | 0 | 2 | 11 | 2 | 1 | .
COc1cc(/C=N/NC(=O)CSc2cc(C)c(Br)cc2C)ccc1O | 1 | 21 | 9 | 2 | 8 | 8 | .
O=C(c1coc(=O)c(Br)c1)N1CCCc2ccccc21 | 7 | -2 | 7 | 27 | 43* | 2 | 6
Cc1cccc(NC(=O)COC(=O)CSc2ccccc2)c1C | 21 | 0 | 3 | 4 | 18 | . | .
O=C1CC(=O)Nc2cc(S(=O)(=O)NCc3cccs3)ccc2N1 | 1 | 3 | 0 | 1 | 65* | 2 | 2
CC1CC(=O)N(CC(=O)Nc2ccc(F)cc2F)c2ccccc2S1(=O)=O (stereo not given) | -2 | -1 | 7 | 3 | 1 | -1 | .
C=CCn1c(SCC(=O)c2ccc(O)c(O)c2)nnc1-c1cccc(C)c1 | 9 | 1 | 9 | 29 | 35* | . | 80*
